Measured values published in PubChem BioAssay.
Active and inactive are the calls of the source.

Assays:
[1] = compound effects on lung adenocarcinoma cell viability – A549, calcein-AM fluorescence, 48 h, basal, profiling panel (AID 1162); conditions: higher = more signal
[2] = compound effects on differentiated 3T3-L1 adipocyte viability – cell-based, 3T3-L1 adipocytes, calcein-AM fluorescence, 48 h, basal, profiling panel (AID 1163); conditions: 3T3-L1 adipocytes viability, higher = more signal
[3] = compound effects on hepatocellular carcinoma cell viability – HepG2, calcein-AM fluorescence, 48 h, basal, profiling panel (AID 1164); conditions: higher = more signal
[4] = compound effects on multiple myeloma cell viability – MM1S, calcein-AM fluorescence, 48 h, basal, profiling panel (AID 1165); conditions: higher = more signal
[5] = calcein-AM signal in unstimulated myeloma cells – cell-based, calcein-AM fluorescence, 48 h, PK04 Diversity Set, profiling panel (AID 1166); conditions: RPMI8226 myeloma viability, higher = more signal;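 further: cells grown under basal conditions without added stimulus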
[6] = JC-1 mitochondrial signal, unstimulated HepG2 cells – cell-based, JC-1 fluorescence, 24 h, 100 nL compound, profiling panel (AID 1167); conditions: HepG2 mitochondrial potential, higher = more signal
[7] = JC-1 mitochondrial signal, unstimulated adipocytes – cell-based, JC-1 fluorescence, 3T3-L1 adipocytes, 24 h, 100 nL compound, profiling panel (AID 1168); conditions: JC-1 mitochondrial fluorescence, higher = more signal, called active from +8 up or from −8 down
[8] = JC-1 mitochondrial signal, unstimulated myeloma cells – cell-based, JC-1 fluorescence, RPMI8226, 24 h, 100 nL compound, profiling panel (AID 1169); conditions: JC-1 mitochondrial potential fluorescence, higher = more signal
[9] = JC-1 mitochondrial signal, unstimulated MM1S myeloma – cell-based, JC-1 fluorescence, 24 h, 100 nL compound, profiling panel (AID 1170); conditions: MM1S mitochondrial potential, higher = more signal
[10] = resazurin metabolic signal in A549 cells – cell-based, resazurin fluorescence, 24 h, PK04 Diversity Set, profiling panel (AID 1171); conditions: A549 viability, higher = more signal, called active from +8 up or from −8 down
Further: test concentration not given here.

Row | Structure (SMILES) | z-score [1] | z-score [2] | z-score [3] | z-score [4] | z-score [5] | z-score [6] | z-score [7] | z-score [8] | z-score [9] | z-score [10]
1 | COC(=O)[C@H](C)NC(=O)CCC1CC(OC(=O)NCCc2ccc(F)cc2)CC2(CCCC(COC(=O)NCC(c3ccccc3)c3ccccc3)O2)O1 (stereo not given in full) | -0.0262 | -1 | -0.972 | -3.44 | -3.43 | -0.727 | 1.18 (inactive) | -0.379 | -1.37 | 3.22 (inactive)
2 | CCOC(=O)CCN1C(=O)[C@H]2[C@H]3[C@H](O)[C@H](O)CC(=NNC(=O)OCc4ccc(OC)cc4)[C@@H]3CC[C@H]2C1=O | -0.212 | -0.426 | -0.367 | 0.717 | 0.0819 | -0.547 | -0.0296 (inactive) | -0.91 | -1.1 | -0.807 (inactive)
3 | CC(C)(C)N1C(=O)[C@H]2[C@H]3[C@H](O)[C@H](O)CC(=NOCc4ccccc4)[C@@H]3CC[C@H]2C1=O | 0.366 | 0.218 | 0.586 | -0.0096 | 0.519 | 0.858 | -0.249 (inactive) | 0.701 | -1.01 | -1.58 (inactive)
4 | CC(CCN1CCCCc2nc(C)c(C)cc21)=NOC(C)CN1CCCc2nc(C)c(C)cc21 (stereo not given) | -0.587 | -0.315 | -0.253 | -2.66 | -0.681 | 0.346 | -1.7 (inactive) | 0.133 | -0.269 | 0.37 (inactive)
5 | CO[C@@H]1COC(=O)CC=C[C@@H](C)[C@H](OC)COC(=O)[C@H](COCc2ccccc2)NC(=O)CC=C[C@H]1C | -0.0667 | 0.461 | 0.422 | -0.0878 | 0.651 | 0.0535 | -0.303 (inactive) | 0.577 | 0.179 | -0.27 (inactive)
6 | O=C1O[C@@H](c2ccccc2)[C@@H](c2ccccc2)N2[C@@H](c3ccccc3OCCO)[C@]3(C(=O)Nc4ccc(C#CCCO)cc43)[C@@H](C(=O)O)[C@H]12 | -0.622 | 1.78 | -0.173 | -1.43 | -1.98 | 0.259 | -0.881 (inactive) | -0.231 | -0.641 | -0.0647 (inactive)
7 | C[C@H]1Cc2c(-c3ccccc3)nc3c(c2CO1)CN(CCOc1ccccc1)CC3 | 2.68 | 0.173 | 1.27 | 0.785 | 0.11 | 0.932 | 0.281 (inactive) | -0.324 | -0.439 | -0.31 (inactive)
8 | COc1ccccc1CN1C(=O)c2ccccc2[C@@H](C(=O)NCC(F)(F)F)[C@@H]1c1ccc(CO)cc1 | 1.4 | -0.467 | 1.67 | -0.127 | 1.04 | 1.62 | 0.913 (inactive) | 0.28 | -0.684 | 0.633 (inactive)
9 | COc1cccc([C@@H]2Oc3ccc(Br)cc3C(=O)[C@H]2O)c1 | 1.31 | -0.397 | -1.24 | -3.44 | -1.73 | -3.15 | -0.584 (inactive) | -0.0726 | -1.31 | -0.269 (inactive)
10 | COCCOC(=O)N1C(=O)[C@@]2(c3cc(C#CC4(O)CCCCCC4)ccc31)[C@H](C(=O)N1CCN(c3ncccn3)CC1)[C@H]1C(=O)O[C@H](c3ccccc3)[C@H](c3ccccc3)N1[C@@H]2c1ccc(OCCO)cc1 | 0.514 | 1.48 | -0.118 | 0.0759 | -1.9 | -0.866 | -0.224 (inactive) | -0.479 | -0.653 | -0.49 (inactive)
11 | O=C1[C@H]2[C@H]3[C@H](O)[C@H](O)CC(=NOCc4ccccc4)[C@H]3CC[C@H]2C(=O)N1C[C@@H]1CCCO1 | 0.0598 | -0.247 | -0.85 | -0.306 | 0.422 | -0.528 | -1.13 (inactive) | -0.669 | -0.153 | 0.469 (inactive)
12 | O[C@@H](Cc1ccccc1)[C@H]1C2C=CCCC(c3ccccc3)=C2CN1Cc1cccc(Cl)c1 (stereo not given in full) | 1.89 | 0.101 | 0.662 | -3.27 | -3.43 | 0.514 | -0.366 (inactive) | -1.09 | -0.823 | 0.75 (inactive)
13 | COc1ccc([Si](C)(C)[C@@H]2[C@@H](CCO)O[C@]3(C(=O)N(Cc4ccc(NC(C)=O)cc4)c4ccccc43)[C@H]2C)cc1 | -1.98 | 1.37 | -2.77 | -2.47 | -3.9 | -1.29 | -0.0969 (inactive) | -1.18 | -1.93 | -3.2 (inactive)
14 | COc1ccc(O[C@H]2C=C[C@@H](c3ccccc3)O[C@@H]2COC(=O)CCC(C)=NOC[C@@H](C)[C@H](OCc2ccccc2)C(C)C)cc1 | -0.0801 | 0.13 | -0.442 | -0.0358 | -1.02 | 0.577 | -1.61 (inactive) | 0.815 | -0.146 | 1 (inactive)
15 | COc1cccc([C@H]2Oc3ccc(OC)cc3C(=NO[C@H](C)c3cn([C@@H]4COC[C@H]4O)nn3)[C@@H]2O)c1 | -1.3 | 0.67 | -0.428 | -0.717 | -0.786 | -0.832 | 0.839 (inactive) | 0.161 | -0.761 | -0.481 (inactive)
16 | COc1cccc([C@H]2Oc3ccc(OC)cc3C(=NOC(C)CN3CCCc4nc(C)c(C)cc43)[C@@H]2O)c1 (stereo not given in full) | -0.0217 | -0.529 | 0.778 | 0.296 | -0.627 | 0.0313 | -1.29 (inactive) | 0.239 | -0.947 | -0.455 (inactive)
17 | CC1CC/C=C\[C@H]2OC34C=CCN(Cn5nnc6ccccc65)C(=O)[C@H]3N(CCO)C(=O)[C@@H]4C2C(=O)O1 (stereo not given in full) | -0.338 | 1.11 | -0.447 | 0.0362 | 0.134 | -0.153 | -0.798 (inactive) | 0.691 | 0.206 | 0.676 (inactive)
18 | CO[C@@H]1COC(=O)CC=C[C@@H](C)[C@@H]2C=C[C@H](O)[C@@H](COC(=O)CCC[C@H]1C)O2 | 0.438 | -0.717 | -0.101 | -0.567 | 0.403 | -0.016 | -0.546 (inactive) | -0.347 | -1.23 | -0.165 (inactive)
19 | C#CCCCON=C1C[C@@H](O)[C@@H](O)[C@@H]2[C@@H]3C(=O)N([C@@H](C)c4ccccc4)C(=O)[C@@H]3CC[C@H]12 | -0.858 | -0.0991 | -0.106 | 0.348 | -1.39 | 0.359 | 0.114 (inactive) | 0.234 | -0.53 | -0.0314 (inactive)
20 | COC(=O)[C@@]1(Cc2ccc(F)cc2)[C@H]2c3cc(C(=O)N(C)C)n(Cc4ccc(OC)c(OC)c4)c3C[C@H]2CN1C(=O)c1ccccc1 | -0.74 | 0.272 | -1.36 | -1.13 | -2.04 | 0.594 | -0.512 (inactive) | 0.0709 | -0.7 | -0.507 (inactive)
21 | COCCOC(=O)N1C(=O)[C@@]2(c3cc(C#CCNC(N)=O)ccc31)[C@H](c1ccccc1OCCO)N1[C@H](c3ccccc3)[C@H](c3ccccc3)OC(=O)[C@H]1[C@@H]2C(=O)N1CCN(c2ncccn2)CC1 | 0.0249 | 0.457 | 1.37 | 0.541 | 1.12 | -1.76 | 0.856 (inactive) | -0.847 | -0.859 | -1.27 (inactive)
22 | COC(=O)[C@H](C)NC(=O)CCC1CC(OC(=O)NCc2cccc3ccccc23)CC2(CCCC(COC(=O)NCCc3ccc(Cl)cc3)O2)O1 (stereo not given in full) | 0.346 | 0.118 | 0.0326 | -0.333 | -0.94 | 0.159 | -0.294 (inactive) | -0.318 | -0.197 | 0.871 (inactive)
23 | O=C1[C@H]2[C@H]3[C@H](O)[C@H](O)CC(=NOC[C@@H](O)COCc4ccco4)[C@H]3CC[C@H]2C(=O)N1Cc1ccc2c(c1)OCO2 | -0.259 | -0.672 | -1.05 | -0.642 | -0.334 | -0.41 | -0.339 (inactive) | -0.149 | -0.635 | -0.138 (inactive)
